The values that follow come from PubChem BioAssay AID602364 (National Center for Advancing Translational Sciences (NCATS), 2012).

Results filed as inconclusive are left out. The source made the active and inactive calls. Calls follow the shape of the dose curve; as a rule, active = well fitted inhibition curve with a large enough effect; inconclusive = small, poorly fitted or top-dose-only effect; inactive = flat fitted curve, though single readings scatter.

Sequence of Luciferin 4-monooxygenase (Photinus pyralis) (P08659 whole entry, looked up): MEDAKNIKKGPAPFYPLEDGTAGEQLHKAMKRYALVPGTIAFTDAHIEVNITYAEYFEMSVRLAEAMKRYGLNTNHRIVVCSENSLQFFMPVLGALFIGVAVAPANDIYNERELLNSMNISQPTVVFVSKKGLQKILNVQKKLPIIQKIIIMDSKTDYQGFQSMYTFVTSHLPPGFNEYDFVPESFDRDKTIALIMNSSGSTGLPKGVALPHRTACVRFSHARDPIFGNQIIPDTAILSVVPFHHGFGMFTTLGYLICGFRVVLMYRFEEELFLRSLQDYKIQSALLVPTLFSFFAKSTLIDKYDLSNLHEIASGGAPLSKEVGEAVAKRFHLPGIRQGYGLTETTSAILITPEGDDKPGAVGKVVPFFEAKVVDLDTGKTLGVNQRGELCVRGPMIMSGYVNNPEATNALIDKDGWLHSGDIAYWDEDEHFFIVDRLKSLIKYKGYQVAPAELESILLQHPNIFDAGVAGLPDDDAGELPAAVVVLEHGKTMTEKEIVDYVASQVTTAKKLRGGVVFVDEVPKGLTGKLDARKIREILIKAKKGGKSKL

The target in the assay is Luciferin 4-monooxygenase (Photinus pyralis) (UniProt P08659). As to the kind of experiment: FLuc inhibitory activity for the follow-up compounds in a biochemical assay with 1mM ATP. Particulars: purified P. pyralis luciferase, luminescence; series mostly up to 57.5 µM. The text has this:
NCGC Assay Overview: Firefly (Photinus pyralis) luciferase is one of the most commonly used transcriptional reporters. It is considered one of the more dynamically responsive reporters - that is, responsive to changes in reporter transcription - as it requires no post-translational modifications and is enzymatically active directly after protein synthesis (Wood, 1998). With no endogenous expression in mammalian cells and without the requirement of external excitation, it offers very little background signal, thus generally providing excellent signal to background for most assays. Previous profiling work to determine the prevalence of compounds that affect FLuc enzymatic activity (PubChem AID 411) identified that ~3% of the MLSMR library (then at ~72K) inhibited FLuc. […] Of the compounds identified in this profile that inhibited FLuc, 151 compounds were selected for further analysis, in an effort to better understand their mode of inhibiting FLuc. The assay described here was to determine the activity of the compounds in a FLuc assay that contained a KM concentration of D-luciferin and a high concentration (1mM) of ATP.
NCGC Assay Protocol Summary: Reagents: 50mM Tris acetate, pH 7.5; 10mM Mg acetate; 10uM D-luciferin (Sigma #L9504); 1mM ATP; 0.01% Tween-20; 0.05% BSA; 10nM P. pyralis luciferase (Sigma #L9506) Control compounds used were two known firefly luciferase inhibitors (3-(5-(3-chlorophenyl)-1,2,4-oxadiazol-3-yl)benzoic acid and 5-(2-fluorophenyl)-3-phenyl-1,2,4-oxadiazole), and DMSO. Three microliters containing firefly luciferase substrates in buffer (final concentrations: 50mM Tris acetate, pH 7.5, 10mM Mg acetate, 0.01% Tween-20, 0.05% BSA, 10uM D-luciferin, 1mM ATP) are dispensed into each well of a Greiner white, solid-bottom 1536-well format plate using a flying reagent dispenser (FRD). These assay plates were then treated with 23nL of compound or DMSO using a Kalypsys pin tool, which allows for delivery of a 12-point intraplate titration of each compound to the assay plate (quantitative HTS), with a final compound concentrations ranging from approximately ~60uM to 0.3nM. One microliter of firefly luciferase in […] Tris-acetate buffer was then delivered by FRD to each well for a final enzyme concentration of 10nM. Luciferase activity was then measured using a ViewLux CCD imager (PerkinElmer), with an average exposure time of 2-30 seconds (2X binning, medium/high gain).
With `O=C(Nc1ccccc1C(=O)O)c1cccc(NC(=O)c2ccc(Br)o2)c1`, the Potency is 32.6 µM (active). With `Cc1ccccc1C(=O)Nc1cccc(C(=O)Nc2ccccc2C(=O)O)c1`, the Potency was 32.6 µM (active).

For `O=C(O)c1cccc(NC(=O)c2ccc(COc3ccc(Cl)cc3)cc2)c1`, the Potency is 3.66 µM (active). With `Cc1ccc2nc(-c3ccc(N)cc3)sc2c1`, the Potency was 0.0231 µM (active). With `CCOc1ccc2nc(NC(=O)c3ccccn3)sc2c1`, the Potency was 0.13 µM (active). For `O=C(Nc1ccccc1C(=O)O)c1ccc(Cl)c(S(=O)(=O)N2CCOCC2)c1` the value was 10.3 µM (active).

Take `Cc1ccc(S(=O)(=O)N2CCOCC2)cc1C(=O)Nc1ccccc1C(=O)O`: the Potency entry was “inactive”. As to `CCOc1ccc2nc(NC(=O)c3ccoc3C)sc2c1`, the Potency is 0.13 µM (active).

In the case of `O=C(O)c1cccc(NC(=O)c2cccc(S(=O)(=O)N3CCc4ccccc43)c2)c1`, the Potency was 18.3 µM (active). `CC(C)Oc1ccc(C(=O)Nc2ccc(-c3nc4ccccc4s3)cc2)cc1`: the Potency entry was “inactive”. For `O=C(Nc1ccccc1C(=O)O)c1ccc(NC(=O)C2CC2)cc1` the value was 3.66 µM (active); for `O=C(Nc1cccc(-c2nc3ccccc3s2)c1)c1cc(-n2cnnc2)ccc1Cl`, 9.19 µM (active).

Regarding `COc1ccc2nc(NC(=O)CCc3nc(-c4ccccc4F)no3)sc2c1`, the Potency entry was “inactive”.

Take `Cc1c(NC(=O)c2cc(-n3cnnc3)ccc2Cl)cccc1-c1nc2ccccc2s1`: the Potency is 2.91 µM (active). For `Cc1c(NC(=O)C(C)(C)C)cccc1-c1nc2ccccc2s1` the value was 25.9 µM (active); for `O=C(O)c1cccc(NC(=O)c2cccc(NC(=O)C3CCCO3)c2)c1` (stereo not given), 4.11 µM (active). For `COc1ccc2nc(NC(=O)C3CCN(S(=O)(=O)c4cccnc4)CC3)sc2c1`, the Potency entry was “inactive”. For the compound `COc1ccc(C(=O)Nc2ccccc2C(=O)N/N=C/c2ccc(O)c(OC)c2)cc1`, the Potency is 0.0146 µM (active). For `CCCC(=O)Nc1nc2ccc(OCC)cc2s1` the value was 3.26 µM (active); for `CCOc1ccc2nc(NC(=O)c3cccnc3)sc2c1`, 2.06 µM (active); for `O=C(Nc1ccccc1C(=O)O)c1cc(S(=O)(=O)Nc2cccc(F)c2)ccc1Cl`, “inactive”. As for `O=C(Cc1ccccc1)Nc1ccc(C(=O)Nc2ccccc2C(=O)O)cc1`, the Potency is 20.6 µM (active).

As to `Cc1ccc(C(=O)Nc2cccc(C(=O)O)c2)cc1S(=O)(=O)N1CCCCC1`, the Potency was 0.291 µM (active). For the compound `COc1ccc(C(=O)Nc2ccccc2C(=O)Nc2ccc(C(=O)O)cc2)cc1`, the Potency was 18.3 µM (active). With `O=C(Nc1ccccc1-c1nc2ccccc2s1)c1ccc(Br)o1`, the Potency entry was “inactive”. For `COc1ccc2nc(NC(=O)c3ccco3)sc2c1` the value was 0.183 µM (active). For `O=C(O)c1cccc(NC(=O)c2cccc(S(=O)(=O)N3CCCCC3)c2)c1` the value was 2.31 µM (active); for `COc1ccc(Br)cc1C(=O)Nc1ccc(C(=O)O)cc1`, “inactive”. On to `C/C(=N\NC(=O)c1ccccc1NC(=O)c1ccc(Cl)cc1)c1ccncc1`, for which the Potency was 0.146 µM (active). Take `COc1ccc(-c2cccc(C(=O)Nc3cccc(C(=O)O)c3)c2)cc1`: the Potency was 5.8 µM (active).

With `O=C(Nc1ccccc1-c1nc2ccccc2s1)c1cccnc1`, the Potency is 36.6 µM (active). For `CCOc1ccc(C(=O)Nc2cccc(C(=O)O)c2)cc1Cl` the value was 0.58 µM (active). For `Cc1ccc(C(=O)Nc2cccc(C(=O)O)c2)cc1S(=O)(=O)N1CCCC1`, the Potency was 0.461 µM (active). As for `CN(C)S(=O)(=O)c1ccc(C(=O)Nc2ccccc2C(=O)O)cc1`, the Potency is 32.6 µM (active).

Take `COc1ccc(CC(=O)Nc2ccc(-c3nc4ccccc4s3)c(C)c2)cc1`: the Potency is 18.3 µM (active). For `COc1ccccc1C(=O)Nc1ccc(C(=O)O)cc1` the value was “inactive”; for `Cc1ccc(C(=O)Nc2ccc(C(=O)O)cc2)cc1S(=O)(=O)NCc1ccccc1`, “inactive”; for `CCOc1ccc(C(=O)Nc2ccccc2C(=O)O)cc1`, 1.83 µM (active).

With `Nc1ccc(-c2nc3ccc(C(=O)O)cc3s2)cc1`, the Potency is 0.0651 µM (active). With `COc1ccc(C(=O)Nc2ccccc2C(=O)Nc2ccccc2C(=O)O)cc1`, the Potency was 4.61 µM (active).
